This passage reports composite z-score and z-score results from PubChem BioAssay.

Calls of active or inactive are those of the source. Unless noted, no rule for the calls is given here.

The test system of test [1] is Wnt5a (protein binding on small-molecule microarray). As to the kind of experiment: small molecules binding Wnt5a protein – biophysical, small-molecule microarray, 635/667 nm fluorescence, primary screen (AID 1142).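 Also: fluorescence read at 667 nm with signal to noise per printed feature.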 The conditions noted are these: 635 nm fluorescence, higher = more signal.
The nature of test [2]: ATP-based viability of Huh7 replicon cells – cell-based, CellTiter-Glo luminescence, basal, 48 h, cytotoxicity control for HCV replication inhibitor project, primary screen (AID 1143).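 Also: Huh7 hepatoma cells carrying a hepatitis C replication reporter with no stimulus; test concentration not given here.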 The conditions noted are these: higher = more signal, called active from +8 up or from −8 down. On the technique in general: Replicon systems follow genome replication, usually without infectious particles.

Test [3] can be described thus: Pseudomonas biofilm growth suppression – PAO1 strain, BacTiter-Glo luminescence, LB-PBS, primary screen (AID 1144). The note with it: P. aeruginosa PAO1 biofilm, 12 h, higher = more signal.
A short description of test [4]: basal CRE-LacZ reporter activity in PC12 – cell-based, unstimulated, primary screen (AID 1145). The conditions noted are these: no forskolin, luminescence, 4.5 h, higher = more signal, called active from +8 up or from −8 down.
Test [5] can be described thus: forskolin-driven CRE-LacZ activity in PC12 – cell-based, CRE-LacZ reporter, forskolin-stimulated, primary screen (AID 1146).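 Also: PC12 cells with 6xCRE LacZ reporter stimulated by forskolin 10 µM; beta-galactosidase reporter signal reflecting CREB driven transcription.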 The note with it: luminescence, 4.5 h, higher = more signal, called active from +8 up or from −8 down.
Test [6] concerns the target Streptavidin (Streptomyces avidinii) (UniProt P22629). Nature of the test: compounds binding control protein streptavidin – biophysical, small-molecule microarray, 635/667 nm fluorescence, artefact control for SMM compound annotation, primary screen (AID 1147).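 Also: signal reflects streptavidin binding to arrayed compounds as a control protein.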 The note with it: higher = more signal.
A short description of test [7]: probe aInhba binding on compound microarray – biochemical, small-molecule microarray, 635/667 nm fluorescence, primary screen (AID 1148).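 Also: score merges 667nm spot fluorescence with signal-to-noise for antibody binding to printed compounds.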 The note with it: higher = more signal.
Test [8] addresses Torsin-1A (Homo sapiens) (UniProt O14656). As to the kind of experiment: TOR1A wild-type binding on microarray – cell lysate, small-molecule microarray, lysate, 635/667 nm, primary screen (AID 1149). The conditions noted are these: COS7 hTOR1A-WT lysate, 635 nm fluorescence, higher = more signal.
The target is the same in test [9]. As to the kind of experiment: torsin A mutant lysate binding on microarrays – cell lysate, small-molecule microarray, COS7 lysate, 635/667 nm fluorescence, primary screen (AID 1150).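 Also: score pools 667 nm emission and signal to noise measuring lysate protein binding.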 The note with it: COS7 hTOR1A mutant lysate, 635 nm fluorescence, higher = more signal.
Test [10] deals with Sonic hedgehog protein (Shh). Nature of the test: Sonic hedgehog microarray binding compounds – biochemical, small-molecule microarray, 635/667 nm fluorescence, primary screen (AID 1151).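 Also: Shh protein binding to compounds spotted on small-molecule microarray slides; score combines spot fluorescence intensity with signal-to-noise across triplicate slides.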 The note with it: 635 nm fluorescence, higher = more signal.
The nature of test [11]: optical density shifts of acrAB sulA E. coli – strain DRC41, OD650, 48 h, E. coli filamentation inducer project, primary screen (AID 1152).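 Also: E. coli MC1000 strain DRC41 lacking acrAB efflux pump and sulA.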 The note with it: higher = more signal, called active from +8 up or from −8 down.
Test [12] is described as follows: probe aLefty1 binding on compound microarray – biochemical, small-molecule microarray, 635/667 nm fluorescence, primary screen (AID 1153).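 Also: score merges spot fluorescence with signal-to-noise ratio from the scanned slide images.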 The conditions noted are these: higher = more signal.
Test [13] in a line: plasmodial surface anion channel blockers, osmotic lysis – cell-based, P. falciparum Indochina, OD700, 1 h, primary screen (AID 1154). The conditions noted are these: P. falciparum Indochina infected RBC osmotic lysis, higher = more signal, called active from +8 up or from −8 down.
Test [14] is described as follows: plasmodial surface anion channel blockers, osmotic lysis – cell-based, P. falciparum Indochina, OD700, 2 h, primary screen (AID 1155).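 Also: lysis reports solute entry through the parasite surface anion channel PSAC.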 The conditions noted are these: P. falciparum Indochina infected erythrocytes, higher = more signal, called active from +8 up or from −8 down.
Test [15] can be described thus: changes in parasitized red cell lysis, either direction – P. falciparum Indochina, OD700, 3 h, PSAC antagonist project, primary screen (AID 1156). The note with it: P. falciparum-infected erythrocytes, osmotic lysis, higher = more signal, called active from +8 up or from −8 down.
The nature of test [16]: plasmodial surface anion channel blockers, osmotic lysis – cell-based, P. falciparum Indochina, OD700, 18 h, primary screen (AID 1157). The conditions noted are these: P. falciparum Indochina infected erythrocytes, osmotic lysis OD700, 18 h; higher = more signal, called active from +8 up or from −8 down.
The nature of test [17]: S6 kinase pathway phospho-S6 level changes – cell-based, A549, cytoblot, luminescence, serum-stimulated, primary screen (AID 1158).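 Also: serum-stimulated A549 lung adenocarcinoma cells; signal is phosphorylated S6 detected by cytoblot immunostaining with HRP secondary.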 The conditions noted are these: 5 h, higher = more signal.
The target of test [18] is NADPH oxidase 2 (Homo sapiens) (UniProt P04839). As to the kind of experiment: compounds shifting NOX2 Amplex Red fluorescence – cell-based, HEK293-NOX2, PMA-stimulated, NOX inhibitor project, primary screen (AID 1159). Also: test concentration not given here. The note with it: 45 min, higher = more signal, called active from +8 up or from −8 down.
Test [19] deals with NADPH oxidase 4 (Homo sapiens) (UniProt Q9NPH5). As to the kind of experiment: compounds shifting NOX4 Amplex Red fluorescence – cell-based, HEK293-NOX4, tetracycline-induced, NOX inhibitor project, primary screen (AID 1160). The conditions noted are these: HEK293-NOX4, Amplex Red H2O2 fluorescence, 45 min; higher = more signal, called active from +8 up or from −8 down.
In test [20] the target is NADPH oxidase 5 (Homo sapiens) (UniProt Q96PH1). As to the kind of experiment: compounds shifting NOX5 Amplex Red fluorescence – cell-based, HEK293-NOX5, NOX inhibitor project, primary screen (AID 1161). The conditions noted are these: HEK293-NOX5, ionomycin, 45 min, higher = more signal.
NADPH oxidase 5 (Homo sapiens), sequence (Q96PH1 whole entry, looked up): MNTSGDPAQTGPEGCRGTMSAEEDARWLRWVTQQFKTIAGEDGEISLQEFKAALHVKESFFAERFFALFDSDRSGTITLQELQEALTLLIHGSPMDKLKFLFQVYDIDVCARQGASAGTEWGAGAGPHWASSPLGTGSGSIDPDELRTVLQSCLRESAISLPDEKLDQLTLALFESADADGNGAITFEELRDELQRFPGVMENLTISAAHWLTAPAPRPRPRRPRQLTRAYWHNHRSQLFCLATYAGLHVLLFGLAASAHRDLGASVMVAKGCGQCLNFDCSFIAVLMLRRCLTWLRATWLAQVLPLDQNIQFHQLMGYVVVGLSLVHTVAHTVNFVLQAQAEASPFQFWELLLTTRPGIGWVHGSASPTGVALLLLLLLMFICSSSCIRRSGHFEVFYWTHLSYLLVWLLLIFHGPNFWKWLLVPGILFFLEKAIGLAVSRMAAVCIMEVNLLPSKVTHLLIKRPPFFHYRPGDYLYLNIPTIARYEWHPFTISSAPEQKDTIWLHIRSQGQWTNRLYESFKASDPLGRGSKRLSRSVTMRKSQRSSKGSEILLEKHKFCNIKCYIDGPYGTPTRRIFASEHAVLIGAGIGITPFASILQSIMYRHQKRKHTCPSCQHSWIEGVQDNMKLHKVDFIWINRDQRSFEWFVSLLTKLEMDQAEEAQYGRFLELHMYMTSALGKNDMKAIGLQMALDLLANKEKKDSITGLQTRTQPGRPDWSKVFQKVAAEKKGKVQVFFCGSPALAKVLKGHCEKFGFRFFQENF

NADPH oxidase 4 (Homo sapiens), sequence (Q9NPH5 whole entry, looked up): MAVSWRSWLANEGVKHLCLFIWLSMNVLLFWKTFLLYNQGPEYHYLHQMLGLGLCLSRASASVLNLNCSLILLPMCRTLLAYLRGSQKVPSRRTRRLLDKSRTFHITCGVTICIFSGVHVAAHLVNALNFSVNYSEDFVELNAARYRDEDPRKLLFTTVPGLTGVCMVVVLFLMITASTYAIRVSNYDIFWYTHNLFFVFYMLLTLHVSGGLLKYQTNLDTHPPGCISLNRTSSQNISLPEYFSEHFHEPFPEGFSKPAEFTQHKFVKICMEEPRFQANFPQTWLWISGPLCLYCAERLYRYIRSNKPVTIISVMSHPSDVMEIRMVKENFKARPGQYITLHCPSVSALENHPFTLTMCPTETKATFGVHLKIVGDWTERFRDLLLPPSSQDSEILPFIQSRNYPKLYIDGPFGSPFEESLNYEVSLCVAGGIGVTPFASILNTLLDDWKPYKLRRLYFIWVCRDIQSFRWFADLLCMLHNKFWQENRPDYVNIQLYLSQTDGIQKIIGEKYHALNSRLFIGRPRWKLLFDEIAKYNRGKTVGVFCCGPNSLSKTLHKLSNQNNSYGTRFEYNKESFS
Torsin-1A (Homo sapiens), sequence (O14656 whole entry, looked up): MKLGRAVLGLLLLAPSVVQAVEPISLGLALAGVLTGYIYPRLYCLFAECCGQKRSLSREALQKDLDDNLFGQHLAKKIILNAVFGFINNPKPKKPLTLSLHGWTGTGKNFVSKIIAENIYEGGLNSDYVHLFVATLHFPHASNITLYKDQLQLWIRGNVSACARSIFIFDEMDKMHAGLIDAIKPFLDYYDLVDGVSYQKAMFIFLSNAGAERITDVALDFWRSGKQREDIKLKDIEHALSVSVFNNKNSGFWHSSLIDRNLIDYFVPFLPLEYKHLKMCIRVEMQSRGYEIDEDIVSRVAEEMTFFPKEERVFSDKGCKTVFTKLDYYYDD
Streptavidin (Streptomyces avidinii), sequence (P22629 whole entry, looked up): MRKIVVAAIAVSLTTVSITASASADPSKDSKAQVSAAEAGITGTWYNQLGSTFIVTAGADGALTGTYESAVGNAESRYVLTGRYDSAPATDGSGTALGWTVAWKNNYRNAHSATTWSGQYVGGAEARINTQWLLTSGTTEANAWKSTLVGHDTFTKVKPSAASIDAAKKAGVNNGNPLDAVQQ
NADPH oxidase 2 (Homo sapiens), sequence (P04839 whole entry, looked up): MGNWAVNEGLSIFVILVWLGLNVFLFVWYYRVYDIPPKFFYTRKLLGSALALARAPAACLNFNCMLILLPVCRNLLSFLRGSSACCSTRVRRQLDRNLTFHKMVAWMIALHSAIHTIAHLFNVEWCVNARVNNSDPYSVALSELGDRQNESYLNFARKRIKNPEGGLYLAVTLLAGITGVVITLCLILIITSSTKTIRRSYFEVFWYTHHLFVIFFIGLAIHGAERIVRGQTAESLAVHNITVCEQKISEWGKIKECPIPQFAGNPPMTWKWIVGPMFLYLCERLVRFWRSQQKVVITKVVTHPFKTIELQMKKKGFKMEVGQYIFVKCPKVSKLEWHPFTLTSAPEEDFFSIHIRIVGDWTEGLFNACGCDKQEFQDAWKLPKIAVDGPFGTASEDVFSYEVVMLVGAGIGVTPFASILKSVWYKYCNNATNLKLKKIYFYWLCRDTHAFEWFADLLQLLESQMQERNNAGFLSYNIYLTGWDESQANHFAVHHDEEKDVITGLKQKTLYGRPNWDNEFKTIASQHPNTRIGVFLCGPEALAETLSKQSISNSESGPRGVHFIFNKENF

In the case of `CC(CCN1CCCc2nc(C)c(C)cc21)=NOC[C@@H](O)COCc1ccco1`, the composite z-score in [1] was determined as 0.516; in test [6], 0.0849; in [7] it was 1.26; with Torsin-1A (Homo sapiens) [8], 4.39; with Torsin-1A (Homo sapiens) [9], 4.29; in test [10], 2.5. Also, the composite z-score in test [12] came to 1.95. For the same compound, the z-score was -0.244 (inactive) in test [2]; -0.837 (inactive) in [3]; -0.0638 (inactive) in test [4]; -0.175 (inactive) in test [5]; 0.768 (inactive) in [11]; 3.52 (inactive) in test [13]. Further, the z-score in [14] is 0.281 (inactive); in [15] it was 0.453 (inactive); in test [16] it was 0.22 (inactive); in test [17], -0.815; in [18], -0.869 (inactive); in test [19], -0.583 (inactive). For the same compound, the z-score in test [20] was -0.144.

As to `COC(=O)[C@H](C)NC(=O)CCC1CC(OC(=O)NCc2cccc3ccccc23)CC2(CCCC(COC(=O)NCc3cccc(C(F)(F)F)c3)O2)O1` (stereo not given in full), the composite z-score in test [1] was 0.166; in test [6] it was 0.925; in test [7], 0.444; with Torsin-1A (Homo sapiens) [8] it was 0.241; in the test with Torsin-1A (Homo sapiens) [9] it was 0.225; in [10] it was 1.04. This compound also registered a composite z-score in test [12] of 0.0794. Also, the z-score is -1.33 (inactive) in test [2]; -1.07 (inactive) in test [3]; -0.0755 (inactive) in [4]; -0.213 (inactive) in test [5]; -0.356 (inactive) in test [11]; 1.35 (inactive) in test [13]. For the same compound, the z-score in [14] was -0.871 (inactive); in test [15], 0.339 (inactive); in test [16] it was -1.23 (inactive); in test [17], 1.1; in [18], 0.352 (inactive); in test [19], -0.179 (inactive). The z-score in test [20] came out at 0.0278.

For the compound `CCOC(=O)CCN1C(=O)[C@H]2[C@H]3[C@H](O)[C@H](O)CC(=O)[C@@H]3CC[C@H]2C1=O`, the composite z-score was 0.352 in test [1]; 0.182 in test [6]; -0.179 in [7]; 0.205 in the test with Torsin-1A (Homo sapiens) [8]; 0.5 with Torsin-1A (Homo sapiens) [9]; 0.757 in [10]. Besides, the composite z-score in test [12] is -0.407. The z-score is -0.19 (inactive) in [2]; -0.401 (inactive) in test [3]; 0.527 (inactive) in test [4]; -0.671 (inactive) in test [5]; -0.851 (inactive) in test [11]; 0.781 (inactive) in test [13]. Also, the z-score was 0.411 (inactive) in test [14]; -0.737 (inactive) in test [15]; 0.305 (inactive) in test [16]; -0.373 in test [17]; 0.583 (inactive) in test [18]; 0.41 (inactive) in [19]. Further, the z-score in test [20] is -0.0545.

Regarding `COc1ccc(COC(=O)NN=C2C[C@@H](O)[C@@H](O)[C@@H]3[C@@H]4C(=O)N([C@@H](C)c5ccccc5)C(=O)[C@@H]4CC[C@@H]23)cc1`, the composite z-score was 0.251 in test [1]; 0.409 in [6]; 0.0111 in [7]; 0.699 in the test with Torsin-1A (Homo sapiens) [8]; 0.388 with Torsin-1A (Homo sapiens) [9]; -0.0113 in test [10]. The composite z-score in test [12] was -0.102. The z-score is 1 (inactive) in [2]; -0.253 (inactive) in test [3]; -0.113 (inactive) in test [4]; 0.0521 (inactive) in test [5]; 0.774 (inactive) in test [11]; 0.823 (inactive) in [13]. Besides, the z-score in [14] is -0.119 (inactive); in test [15], -0.667 (inactive); in test [16] it was -0.0631 (inactive); in [17], -0.339; in test [18], -0.247 (inactive); in test [19], 1.01 (inactive). Also, the z-score in test [20] was -0.0473.

As to `COC(=O)[C@H](C)NC(=O)CCC1CC(OC(=O)NCc2cccc3ccccc23)CC2(CCCC(COC(=O)NCc3ccccc3)O2)O1` (stereo not given in full), the composite z-score was 0.276 in test [1]; 0.777 in [6]; 0.0901 in [7]; 0.283 in the test with Torsin-1A (Homo sapiens) [8]; 0.542 with Torsin-1A (Homo sapiens) [9]; 1.07 in test [10]. The composite z-score in [12] is 0.378. Moreover, the z-score in test [2] was -1.12 (inactive); in test [3], -1.33 (inactive); in test [4], -0.437 (inactive); in test [5] it was 0.0493 (inactive); in [11], -0.249 (inactive); in [13], 0.385 (inactive). Moreover, the z-score in test [14] is -0.254 (inactive); in test [15], 0.0409 (inactive); in test [16] it was 0.0533 (inactive); in test [17], 0.362; in test [18], 1.42 (inactive); in [19], 0.73 (inactive). In addition, in test [20], the z-score was found to be 1.06.

On to `CO[C@@H]1[C@H](O)CO[C@H]1C=Cc1ccccc1`, for which the composite z-score in test [1] is -0.174; in [6] it was -0.223; in test [7] it was -0.182; with Torsin-1A (Homo sapiens) [8] it was -0.518; with Torsin-1A (Homo sapiens) [9], 0.0143; in test [10] it was -0.0147. The same compound yielded a composite z-score in test [12] of -0.0559. Also, the z-score in test [2] is -0.536 (inactive); in test [3], 0.165 (inactive); in test [4] it was -0.164 (inactive); in test [5], -0.43 (inactive); in test [11], -0.0624 (inactive); in test [13], 2.7 (inactive). In addition, the z-score in test [14] was 0.178 (inactive); in [15], 0.837 (inactive); in test [16], -0.0932 (inactive); in test [17] it was 0.722; in test [18] it was -0.403 (inactive); in test [19], -0.898 (inactive). The z-score in test [20] worked out at 1.23.

Take `CON=C(C)CCN1CCCCc2nc(C)c(C)cc21`: the composite z-score is 0.0272 in [1]; -0.0284 in [6]; -0.0131 in test [7]; 1.5 with Torsin-1A (Homo sapiens) [8]; 0.816 in the test with Torsin-1A (Homo sapiens) [9]; 0.936 in test [10]. The composite z-score in test [12] turned out to be 0.168. Besides, the z-score in [2] was 0.559 (inactive); in test [3] it was -0.0896 (inactive); in [4], 0.397 (inactive); in test [5] it was 1.13 (inactive); in test [11] it was -1.23 (inactive); in test [13] it was -0.149 (inactive). The z-score was -0.117 (inactive) in [14]; -0.374 (inactive) in test [15]; 0.269 (inactive) in test [16]; -0.834 in test [17]; -0.0289 (inactive) in test [18]; -0.0593 (inactive) in [19]. In test [20], the z-score was -0.836.

As for `COC(=O)[C@@H]1CC[C@H](C)[C@@H](c2ccc(C)cc2)N1C(=O)c1ccc(C=NOC[C@@H](O)[C@H]2O[C@@H]3OC(C)(C)O[C@@H]3[C@H]2O)cc1`, the composite z-score is 0.0258 in [1]; 0.54 in test [6]; 0.31 in [7]; 0.215 with Torsin-1A (Homo sapiens) [8]; 0.277 in the test with Torsin-1A (Homo sapiens) [9]; 0.241 in test [10]. Besides, in test [12], the composite z-score was found to be 0.0313. Also, the z-score in [2] was 0.48 (inactive); in test [3], -0.0399 (inactive); in test [4] it was 9.08 (active); in test [5] it was 0.413 (inactive); in test [11], 1.44 (inactive); in test [13] it was 0.465 (inactive). Besides, the z-score in test [14] is 0.364 (inactive); in test [15], 0.107 (inactive); in test [16], 0.342 (inactive); in [17], -0.924; in [18], 0.659 (inactive); in [19], 0.589 (inactive). For the same compound, the z-score in [20] amounted to 0.417.
